Among all 16,000 compounds or so, about 5,800 (36%) were called active. Not shown: some 23% with an inconclusive outcome. Calls follow the shape of the dose curve; as a rule, active = well fitted curve in the direction sought with a large enough effect; inconclusive = small, poorly fitted or top-dose-only effect, or effect the other way; inactive = no such curve, though single readings can be large or run the other way. The list shows a part of the results.
% is scaled to controls: 0 for no effect and ±100 for the full control effect.

This experiment deals with Cytochrome P450 2C19 (Homo sapiens) (UniProt P33261). Description: Cytochrome panel assay with activity outcomes. To be noted: recombinant CYP, pro-luciferin dealkylation, luminescence, p450-cyp2c19; series mostly up to 57.1 µM; activity, negative = inhibition: at the top concentration. The procedure: The P450 gene superfamily is involved in the metabolism and clearance of xenobiotics. This assay used various human CYP P450 isozymes to measure the dealkylation of various pro-luciferin substrates to luciferin. The luciferin is then measured by luminescence after the addition of a luciferase detection reagent. Pro-luciferin substrate concentration in the assay was equal to its KM for its CYP P450 isozyme. Inhibitors and some substrates limit the production of luciferin, and decrease measured luminescence.
Sequence of Cytochrome P450 2C19 (Homo sapiens) (P33261 whole entry, looked up): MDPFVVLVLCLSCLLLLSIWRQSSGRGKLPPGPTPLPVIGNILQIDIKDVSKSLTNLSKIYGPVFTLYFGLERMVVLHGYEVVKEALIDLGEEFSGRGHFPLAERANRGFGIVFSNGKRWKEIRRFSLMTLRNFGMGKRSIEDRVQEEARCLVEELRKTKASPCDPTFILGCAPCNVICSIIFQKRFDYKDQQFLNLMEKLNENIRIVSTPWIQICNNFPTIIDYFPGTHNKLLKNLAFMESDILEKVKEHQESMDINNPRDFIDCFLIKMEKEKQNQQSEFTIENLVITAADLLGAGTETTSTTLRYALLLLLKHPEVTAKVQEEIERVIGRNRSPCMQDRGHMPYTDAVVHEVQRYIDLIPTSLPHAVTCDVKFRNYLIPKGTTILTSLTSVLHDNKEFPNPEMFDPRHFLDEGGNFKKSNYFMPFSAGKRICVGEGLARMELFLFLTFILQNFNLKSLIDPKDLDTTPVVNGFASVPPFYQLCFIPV
NCGC Assay Protocol Summary:
1, Reagent, 2 uL, Isozyme and Pro-Luciferin
2, Library compounds, 23 nl, 40 uM to 0.24 nM dilution series
3, Controls, 23 nl, Isozyme specific inhibitor
4, Reagent, 2 uL, NADPH regeneration solution
5, Incubation time, 60 min, Isozyme specific temperature
6, Reagent, 4ul, Detection reagent
7, Incubation time, 20 min, Isozyme specific temperature
8, Detection, 1 sec, ViewLux luminescent read
The luciferase-based P450-GloTM Screening Systems were obtained from Promega (Madison, WI) for CYP 1A2 (V9770), CYP 2C9 (V9790), CYP2 C19 (V9880), CYP 2D6 (V9890), and CYP 3A4 Luciferin-PPXE (V9910) and were adapted for 1,536-well microplates and an automated protocol. The control compounds furafylline for 1A2 (F124), sulfaphenazole for CYP 2C9 (S0758), ketoconazole for CYP 2C19 (K1003), quinidine for 2D6 (Q3625), and ketoconazole for 3A4 (K1003) were purchased from Sigma Aldrich (St. Louis, MO). Recombinant P450 enzymes were obtained from baculovirus constructs expressed in insect cells (BD/Gentest).
Medium-binding white solid Kalypsys plates used. Mixtures kept on ice. 1A2: 10 nM 1A2, 100 uM Luc-ME, 100 mM KPO4; 2C9: 10 nM 2C9, 100 uM Luc-H, 25 mM KPO4; 2C19: 5 nM 2C19, 10 uM Luc-H EGE, 50 mM KPO4; 2D6: 5 nM 2D6, 30 uM Luc-ME EGE, 100 mM KPO4; 3A4: 10 nM, 25 uM Luc-PPXE. All amounts are reflected in their final concentration, working concentration is 2x.
NADPH regeneration solution: 1.3 mM NADP+, 3.3 mM glucose-6-phosphate, 3.3 mM MgCl2, 0.4 U/mL glucose-6-phosphate dehydrogenase for all isozymes, 200 mM KPO4 for 3A4. Mixture prepared at RT but kept on ice during automated run.
RT incubation in auxilliary plate hotel for 1A2, 2D6, and 3A4; 37C for 2C9 and 2C19.
Keywords: P450, CYP1A2, CYP2C19, CYP2C9, CYP2D6, CYP3A4, Luciferase, MLSMR, MLSCN, NIH Roadmap, qHTS, NCGC
Take `O=C1[C@@H]2[C@@H](C(=O)N1c1ccc(OCc3ccccc3)cc1)[C@@H]1c3ccccc3[C@@H]2[n+]2ccccc21`: the “activity, negative = inhibition” value is -10.9% [at 11.4 µM] (inactive).

Take `O=C(Oc1ccccc1)N1CCC2(CC1)CN(c1ccncc1)C2`: the concentration at half-maximal activity (AC50) is 7.94 µM (active).

As to `Cc1nn(Cc2ccc([N+](=O)[O-])cc2)c(=O)n1-c1cccc(F)c1`, the AC50 is 11.2 µM (active).

Regarding `Cc1ccc(CNC(=O)CCc2c(C)nc3ncnn3c2C)cc1`, the “activity, negative = inhibition” value was -21.9% (inactive).

On to `Cc1cc(C)c(S(=O)(=O)NCC2CCC(C(=O)NCc3ccc4c(c3)OCO4)CC2)c(C)c1` (centres undefined), for which the AC50 was 6.31 µM (active).

Consider `O=C(CNC(=O)c1cccs1)NCC(=O)OCc1ccc(Cl)cc1`, for which the concentration at half-maximal activity (AC50) was 6.31 µM (active).

Regarding `Cc1onc(-c2ccccc2Cl)c1C(=O)Nc1nnc(Cc2ccc(Cl)cc2)s1`, the AC50 was 15.8 µM (active).

As to `C=CC[C@@H]1C=C[C@H](O/N=C\[C@@H](C)[C@H](OCc2ccccc2)C(C)C)[C@H](CO)O1`, the activity, negative = inhibition is -27.4% [at 11.4 µM] (inactive).

Take `COc1cccc(-c2nccc(NCc3ccccc3)n2)c1`: the AC50 was 7.94 µM (active).

Consider `O=C(c1cnccn1)N1CCC[C@@]2(CCN(c3ncccn3)C2)C1`, for which the “activity, negative = inhibition” value is 19.2% (inactive).

Regarding `Cc1c(C(=O)NC2CCCc3ccccc32)oc2ccc(S(=O)(=O)N3CCOCC3)cc12` (centres undefined), the AC50 was 11.2 µM (active).

Consider `NCc1ccc(S(N)(=O)=O)cc1`, for which the AC50 result was “inactive”.

Take `CN(N=O)c1ccc(/C=C\c2ccnc3ccccc23)cc1`: the activity, negative = inhibition is 14.4% [at 11.4 µM] (inactive).

Regarding `O=P(Cc1cc[n+]([O-])cc1)(c1ccccc1)c1ccccc1`, the AC50 was 15.8 µM (active).

For the compound `COc1ccc(CCC(C)NC2C3CC4CC(C3)CC2C4)cc1` (centres undefined), the AC50 is 25.1 µM (active).

On to `Cc1ccc(NC(=O)C2(NC(=O)c3cccc(N4C(=O)CSC4c4ccccc4)c3)CCCCC2)cc1` (centres undefined), for which the AC50 is 28.2 µM (active).

On to `C[C@@H]1C[C@H](OC(=O)c2ccccc2O)CC(C)(C)C1`, for which the AC50 was 10 µM (active).

For the compound `Cc1ccc(NC(=O)c2cc([N+](=O)[O-])ccc2NCc2cccnc2)cc1Cl`, the AC50 is 0.0794 µM (active).

For `O=C1Nc2ccccc2C1=Nc1ccc(S(=O)(=O)Nc2nccs2)cc1`, the activity, negative = inhibition is 21.4% [at 11.4 µM] (inactive).

Take `CCOC(=O)CC(NC(=O)c1ccco1)c1ccc(OC)cc1` (centres undefined): the AC50 was 14.1 µM (active).

For the compound `O=C(O)c1cc2c(o1)CCC/C2=N\O`, the “activity, negative = inhibition” value is -25.5% (inactive).

As to `CCc1nnc(NC(=O)CSc2ncnc3c2cnn3-c2ccc(OC)cc2)s1`, the “activity, negative = inhibition” value was -18.2% (inactive).

For the compound `CC(CCc1ccccc1)NC(=O)/C=C/c1ccccc1` (centres undefined), the AC50 was 8.91 µM (active).

Turning to `Cn1cccc1C(=O)N1CCC2(CCCN(Cc3ccc(C#N)cc3)C2)CC1`, the “activity, negative = inhibition” value is -32.2% (inactive).

Consider `Cc1cccc(C(=O)NC(=S)N2CCN(C)CC2)c1`, for which the “activity, negative = inhibition” value was 18.4% (inactive).

`C#CCCCC(=O)Nc1ccccc1`: the “activity, negative = inhibition” value was -21.6% (inactive).

For the compound `O=C(Nc1ccc(Nc2ccc3c(c2)C(=O)c2ccccc2C3=O)c2c1C(=O)c1ccccc1C2=O)c1ccccc1`, the activity, negative = inhibition is -23.9% [at 11.4 µM] (inactive).

Regarding `Clc1ccccc1-c1nc(Nc2ccncc2)c2ccccc2n1`, the AC50 is 5.01 µM (active).

As to `COc1ccccc1C/C(N)=N/OC(=O)c1ccc(C)c([N+](=O)[O-])c1`, the AC50 was 8.91 µM (active).

Turning to `COc1cccc(Nc2ncc3nc(-c4cccs4)c(=O)n(Cc4cccs4)c3n2)c1`, the “activity, negative = inhibition” value was -1.11% (inactive).

On to `COc1cc(-c2ccc(N=Nc3ccc4c(S(=O)(=O)O)cc(S(=O)(=O)O)c(N)c4c3O)c(OC)c2)ccc1N=Nc1ccc2c(S(=O)(=O)O)cc(S(=O)(=O)O)c(N)c2c1O`, for which the AC50 is 3.98 µM (active).

Consider `CC1(C)CC(=O)c2cn3ncnc3nc2C1`, for which the AC50 was 15.8 µM (active).

With `CCCCn1nnnc1SCC(=O)N1CCCC1`, the AC50 is 25.1 µM (active).

As for `COc1ccc(C=NC(CO)C(O)c2ccc([N+](=O)[O-])cc2)cc1` (centres undefined), the “activity, negative = inhibition” value was -6.09% (inactive).

For `CC(=O)Nc1ccc(NC(=O)CSc2nnc(-c3ccccc3)n2Cc2ccc3c(c2)OCO3)cc1`, the concentration at half-maximal activity (AC50) is 3.55 µM (active).

With `COc1cccc([C@H]2Oc3ccc(OC)cc3/C(=N\O[C@@H]3O[C@H](COC(C)=O)[C@H](OC(C)=O)[C@H](OC(C)=O)[C@H]3OC(C)=O)[C@@H]2O)c1`, the “activity, negative = inhibition” value was 14.8% [at 11.4 µM] (inactive).

For the compound `COCCNc1nc(-c2ccc(N(C)C)cc2)nc2ccccc12`, the AC50 was 15.8 µM (active).

Turning to `O=C(c1ccco1)N1CCC2(CC1)CCN(C(c1ccccc1)c1ccccc1)CC2`, the “activity, negative = inhibition” value was -18.3% (inactive).

Take `c1ccc(-c2ccc(N3CCCC4(CCNCC4)C3)cc2)cc1`: the AC50 was 15.8 µM (active).

On to `Cc1ccc(Cl)cc1N1CCN(S(=O)(=O)c2ccc3c(c2)OCCO3)CC1`, for which the AC50 was 3.98 µM (active).

For the compound `COc1ccc(OC)c(NC(=O)[C@H]2CC=CC[C@H]2C(=O)O)c1`, the “activity, negative = inhibition” value was -9.87% (inactive).

Consider `CCCN(CCC)C(=S)NC(=O)c1ccc(Cl)cc1Cl`, for which the AC50 is 2.51 µM (active).

For `COc1ccccc1CNc1ncncc1-c1cccc(C#N)c1`, the AC50 is 3.16 µM (active).

In the case of `O=C1C2CCC(C(O)C2)N1Cc1ccccc1` (centres undefined), the AC50 is 15.8 µM (active).

Turning to `N#CCCn1c(=O)c(-c2cccs2)nc2cnc(Oc3cccc(Cl)c3)nc21`, the “activity, negative = inhibition” value was -34.9% (inactive).

In the case of `CC1=CC(=C2C(=O)c3ccccc3C2=O)C=C(C)N1Cc1ccco1`, the AC50 was 4.47 µM (active).

In the case of `COc1ccc(/C=N/OCc2nc3c4c(ncn3n2)Oc2ccc3ccccc3c2C4c2ccccc2)cc1` (centres undefined), the AC50 is 0.0794 µM (active).

`O=c1c(-c2cccs2)nc2cnc(Oc3ccccc3)nc2n1Cc1cccs1`: the “activity, negative = inhibition” value is 6.36% (inactive).

Take `NS(=O)(=O)c1cc2c(cc1Cl)N[C@@H](CC1CCCC1)NS2(=O)=O`: the activity, negative = inhibition was -18.8% [at 25.6 µM] (inactive).
